# Screens (PubChem)
# A selection: hits, their analogues and other compounds. The true share with any hit is near 7.5%.
# FLuc counter – inhibits or activates purified firefly luciferase, miR-21 counter-screen; P08659; purified FLuc, Km substrates, luminescence inhibition; Potency, µM (top dose mostly 57.5 µM), most hits filed as inhibitors; 360,000 compounds, 6.9% hits; AID 588342; further: nearly all actives have a fitted effect of over 55% in size
# Target sequence (P08659 whole entry, looked up): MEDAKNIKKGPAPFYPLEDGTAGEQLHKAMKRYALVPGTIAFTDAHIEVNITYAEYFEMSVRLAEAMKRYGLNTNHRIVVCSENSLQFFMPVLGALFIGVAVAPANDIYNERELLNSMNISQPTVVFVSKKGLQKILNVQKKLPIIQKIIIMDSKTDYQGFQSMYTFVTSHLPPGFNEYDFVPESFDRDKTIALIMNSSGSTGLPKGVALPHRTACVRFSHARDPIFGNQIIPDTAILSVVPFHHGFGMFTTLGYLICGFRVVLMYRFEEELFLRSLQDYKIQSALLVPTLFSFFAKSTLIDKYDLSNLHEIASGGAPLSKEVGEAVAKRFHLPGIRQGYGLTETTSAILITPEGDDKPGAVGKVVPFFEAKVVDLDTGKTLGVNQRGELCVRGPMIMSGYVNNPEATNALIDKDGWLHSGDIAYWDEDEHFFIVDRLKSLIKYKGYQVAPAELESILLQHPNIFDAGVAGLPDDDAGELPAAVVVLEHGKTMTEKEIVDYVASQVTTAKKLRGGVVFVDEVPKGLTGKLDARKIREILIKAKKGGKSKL
#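 Purified P. pyralis luciferase, 10 nM final, with Km-level 10 uM D-luciferin and 10 uM ATP in 50 mM Tris acetate pH 7.5, 10 mM Mg acetate, 0.01% Tween-20, 0.05% BSA; 6-point qHTS titration about 60 µM downward; luminescence read.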
# NPC1 prom act – NPC1 promoter activation; Huh7 NPC1 promoter luciferase reporter, 24 h; Potency, µM (highest dose often 9.22 µM), most hits filed as activators; 320,000 compounds, 2.4% hits; further: nearly all actives have a fitted effect of over 60% in size
#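 Stable NPC1-promoter luciferase Huh7 line; cpd (DMSO) 24 h, 37 °C, 5% CO2; Amplite luciferase reagent 10 min RT; luminescence readout. qHTS format.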
# Luc counter – counter-screen: inhibitors of Kinase-Glo firefly luciferase; 200,000 compounds, 0.28% hits; Kinase-Glo luciferase, ATP luminescence, 8 min; Potency, µM (highest dose often 38.3 µM), most hits filed as inhibitors; Q27757; further: nearly all actives have a fitted effect of over 60% in size
#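 Substrate mix (final 50 mM imidazole pH 7.2, 50 mM KCl, 7 mM MgCl2, 10 uM ATP, 0.01% Tween 20, 0.05% BSA) plus pin-tool compound, then Kinase-Glo detection mix; 8 min ambient, luminescence read.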
# ELG1 genotox – inducers of genotoxicity in HEK293T ELG1-luciferase cells. HEK293T ELG1-luciferase reporter, luminescence, 16 h. Potency, µM (highest dose often 46 µM), hits mostly activators. 330,000 compounds, 1.3% hits. AID 504466; further: nearly all actives have a fitted effect of over 60% in size
#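 HEK293T cells expressing luciferase-tagged ELG1 were treated with compound or DMSO for 16 hr at 37°C. Luciferase activity was then read after 30 min with ONE-Glo at room temperature; rising signal flags genetic stress.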
# SMN2 splice enh – enhancers of SMN2 splice variant expression; HEK293 SMN2-luciferase splicing reporter, luminescence, 30-36 h; Potency, µM (highest dose often 46.1 µM), most hits filed as activators; 210,000 compounds, 2.8% hits; AID 1458; further: nearly all actives have a fitted effect of over 55% in size
#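 HEK293 cells carry an SMN2 minigene-luciferase reporter in which exon 7 inclusion puts luciferase in frame. Cells were seeded at 2000 cells/well, attached for 10-12 hours, then exposed to compounds for 30-36 hours at 37C before ONE-Glo luminescence.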
# Rab9 promoter act – activators of Rab9 promoter; AID 485297; Potency, µM (top dose mostly 9.22 µM), hits mostly activators; 320,000 compounds, 2.8% hits; Huh7 Rab9 promoter-luciferase reporter, luminescence, 24 h; further: nearly all actives have a fitted effect of over 60% in size
#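 Steps: seed 1500 Huh7 Rab9-luc cells per well, rest 2 h at 37 °C; add compound in DMSO; incubate 24 h; add luciferase reagent, 10 min ambient; read luminescence.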
# Numbers stand for hits; - = inactive; ? = inconclusive; . = no result shown; [ ] = remark or other dose. The call rests on the fitted dose curve; in most records, active means well fitted curve in the direction sought with a large enough effect; inconclusive means small, poorly fitted or top-dose-only effect, or another doubt; inactive means no such curve, though single readings can be large; an effect the other way counts as inactive or inconclusive.
SMILES,FLuc counter,NPC1 prom act,Luc counter,ELG1 genotox,SMN2 splice enh,Rab9 promoter act
Fc1ccc(CSc2nsc(SCc3ccc(F)cc3)n2)cc1,-,-,-,-,-,-
COc1cc(-c2nnc(SCC(=O)c3ccc(C)cc3)o2)cc(OC)c1OC,-,-,-,-,-,-
Cc1cc(C)nc(SCC(=O)N/N=C/c2cc(C)n(-c3ccccc3C)c2C)n1,16.9µM,-,-,-,-,-
COc1ccc(NC(=O)Nc2cc(C)ccc2F)cc1,12µM,3.55µM,-,23.1µM,?,2.82µM
CCN(CC)C(=O)COC(=O)c1cc(-c2ccco2)nc2ccccc12,?,-,-,-,-,-
CC(=O)c1c(C)[nH]c(C(=O)Nc2cccc3ccccc23)c1C,-,-,.,-,.,-
COCc1nnc(NC(=O)c2cccs2)s1,-,-,-,-,-,-
CSc1nc(-c2ccccc2)nn1C(=O)c1ccc(Cl)cc1,-,-,-,-,?,-
O=[N+]([O-])c1ccccc1OCCOc1ccccc1[N+](=O)[O-],-,3.55µM,.,-,.,2µM
COc1ccc(C(=O)Nc2nnc(S(=O)(=O)N3CCCCCC3)s2)cc1OC,?,-,.,-,.,-
O=C(O)/C=C/c1cccc2c1OCCO2,-,-,.,-,.,-
Cc1cccc2nc(CSc3ccc(Cl)cc3)cn12,9.53µM,3.16µM,-,?,11.2µM,2.24µM
COc1ccc(/C=N/NC(=O)CNC(=O)c2cccs2)cc1,15.1µM,-,-,-,-,-
COc1cc(/C=C2\CCc3c2nc2ccccc2c3C(=O)O)cc(OC)c1OC,0.849µM,2µM,.,23.1µM,.,3.55µM
COc1ccc(CNC(=O)c2cc3oc4ccccc4c3n2C)cc1OC,-,.,.,.,?,.
COC(=O)c1ccc2nc(Nc3nc4ccc(F)cc4s3)sc2c1,4.8µM,-,-,?,-,-
N/C(=N\OC(=O)c1ccc(=O)n(Cc2ccccc2)c1)c1ccccn1,?,-,-,-,-,-
N/C(=N\OC(=O)c1ccc(Cl)cc1Cl)c1ccccc1,0.17µM,4.5µM,11µM,?,?,0.5µM
COc1ccccc1-n1cnc2cc(NCc3ccccc3O)ccc21,?,-,.,-,.,-
COc1cc(NC(=O)C(C)C)ccc1NC(=O)c1cc2ccccc2o1,7.6µM,2.2µM,.,?,.,3.2µM
COc1cc(C(=O)Nc2ccc(N(C)C)cc2)cc(OC)c1OC,3.01µM,-,.,?,.,-
Cc1ccc2nc(NC(=O)c3ccc4ncsc4c3)sc2c1,0.95µM,1.6µM,-,2.9µM,7.1µM,1.3µM
COc1ccc(NC(=O)NC2CCCCCCC2)cc1,6.01µM,0.891µM,.,9.2µM,.,1.41µM
O=C(O)c1cccc(CSc2n[nH]c(-c3ccc(Cl)cc3Cl)n2)c1,26.9µM,-,-,-,-,-
CCOc1ccc(-c2nc(C#N)c(NC3CC3)o2)cc1,15.1µM,-,-,-,-,?
SMILES,FLuc counter,NPC1 prom act,Luc counter,ELG1 genotox,SMN2 splice enh,Rab9 promoter act
O=C(Nc1ccc(-c2ccc3nncn3n2)cc1)C1CCCC1,19µM,-,-,-,?,-
CCOC(=O)C1CCN(S(=O)(=O)C(F)(F)c2nc3ccccc3s2)CC1,27µM,-,-,-,-,-
COc1ccc(O)c(-c2cc(-c3cccs3)[nH]n2)c1,21µM,-,-,-,?,?
CCOC(=O)c1ccc(Nc2nc(N)c3cc(OC)c(OC)cc3n2)cc1,7.6µM,-,.,-,-,-
CN(C)S(=O)(=O)Oc1cccc(C(=O)Nc2ccc([N+](=O)[O-])cc2)c1,13µM,-,-,-,-,?
Cc1c(OCc2ccc([N+](=O)[O-])cc2)ccc2c3c(c(=O)oc12)CCC3,?,1.12µM,-,?,5.62µM,1µM
Oc1c(Br)cc(Cl)cc1C=Nc1ccc(N2CCOCC2)cc1,17µM,-,-,-,.,-
COc1ccc(CNC(=O)CN(Cc2ccccc2F)C(=O)c2csnn2)cc1,-,-,.,-,.,-
COc1ccc(SC[C@H](Cc2ccccc2)N2CC[C@@H](C)CCC2=O)cc1,-,-,.,-,.,-
CC(C)Oc1ccc(C(=O)Nc2ccc3c(c2)n(C)c(=O)n3C)cc1,12µM,-,.,23µM,.,-
O=C(O)CNS(=O)(=O)c1ccc2c(c1)Cc1cc(S(=O)(=O)NCC(=O)O)ccc1-2,-,-,.,-,.,-
NS(=O)(=O)c1ccc(CNC(=O)c2csc3c2CCCC3)cc1,-,-,-,-,-,-
COc1ccc(C(=O)N2CCCCCC2)cc1S(=O)(=O)N1CCOCC1,-,-,.,-,.,-
O=Cc1ccc(OCc2ccc3ccccc3c2)cc1,5.4µM,-,.,?,.,?
Cn1cccc1/C=N/n1c(-c2ccc(C(C)(C)C)cc2)n[nH]c1=S,21.3µM,-,-,-,-,-
CC(/C=N/NC(=O)c1cc(C(C)C)[nH]n1)=C\c1ccccc1,?,-,-,-,-,-
CC1=C(C(=O)Nc2ccccc2C)C(c2ccc[nH]2)n2ncnc2N1 (stereo not given),-,.,.,.,.,.
CCC(C)(C)C1CCC(=NNc2nc3ccccc3[nH]2)CC1 (stereo not given),12µM,-,-,-,-,-
Cc1sc2nc(-c3cccs3)oc(=O)c2c1C,11µM,-,.,-,.,-
Cc1c(CCC(=O)O)c(=O)oc2cc(OCc3ccccc3F)ccc12,26.9µM,-,.,-,.,-
O=C(NN1C(=O)c2ccccc2C1=O)c1ccncc1,-,-,-,-,-,-
CCOC(=O)C1CCN(c2nc3c(S(=O)(=O)c4ccccc4)nnn3c3ccc(Cl)cc23)CC1,-,.,.,.,-,.
CC(/C=N/NC(=O)c1ccc(Br)cc1)=C\c1ccccc1,?,-,-,?,-,-[1.84 µM]
Nc1nn2cc(-c3ccc(Br)cc3)nc2c2ccccc12,1.7µM,1.8µM,.,?,.,2.2µM
CCOC(=O)COc1ccc([N+](=O)[O-])cc1-c1ccnc2cc(-c3ccc(C)cc3)nn12,-,.,.,.,-,.
SMILES,FLuc counter,NPC1 prom act,Luc counter,ELG1 genotox,SMN2 splice enh,Rab9 promoter act
CC(=O)Nc1nonc1-c1nnc(SCc2ccccc2Cl)n1C,-,.,.,.,.,.
COc1ccccc1Nc1nnc(SCC(=O)c2c(N)n(C3CC3)c(=O)[nH]c2=O)s1,.,.,.,-,.,.
CCSc1nc2c(cnn2-c2ccccc2)c(=O)n1N,13µM,2.2µM,.,?,.,1.3µM
C#CCn1c(=NC(=O)c2cccs2)sc2cccc(OC)c21,?,-,-,?,-,-
COc1ccccc1N1CCN(C(=O)CSc2ncccc2-c2nc3ccccc3[nH]2)CC1,24µM,-,-,-,-,-
CC(=O)Oc1cccc(/C=c2\sc3nc(-c4ccco4)nn3c2=O)c1,-,-,-,?,-,-
S=C(Nc1ccccc1)Nc1ccc(Br)cn1,-,-,-,-,-,-
Oc1ccc(-c2nc3ccccn3c2Nc2ccc3c(c2)OCCO3)cc1,19µM,.,.,.,-,.
